These results are taken from PubChem BioAssay (Tox21).

A number with no mark means an inactive call. Results filed as inconclusive are left out. Active and inactive are the calls of the source. Unless noted, calls come from the whole dose curve; as a rule, active = well fitted curve in the direction sought with a large enough effect in the repeat runs; inconclusive = weak or mixed curves; inactive = no such curve, though single readings can be large; an effect the other way counts as inactive or inconclusive.

Assay [1] in a line: qHTS assay to test for compound auto fluorescence at 535 nm (green) in HEK293 cells (AID 720680). On the technique in general: Quantitative high-throughput screening tests each substance at several concentrations.
Assay [2] in a line: qHTS assay to test for compound auto fluorescence at 460 nm (blue) in HEK293 cell free culture (AID 720681). The essentials:
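Blue fluorescence (Ex 405/Em 460 nm, triamterene-equivalent) was read immediately after pin transfer of compound or DMSO into medium (DMEM, 10% FBS) without cells.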

The nature of assay [3]: qHTS assay to test for compound auto fluorescence at 535 nm (green) in HEK293 cell free culture (AID 720682). The essentials:
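Fluorescein serves as the green reference fluorophore; each compound's intrinsic emission at 535 nm (excitation 485 nm) is reported as an equivalent amount of that dye, measured in serum-containing DMEM without cells.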

Assay [4] is described as follows: qHTS assay to test for compound auto fluorescence at 590 nm (red) in HEK293 cell free culture (AID 720683). The essentials:
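Red-channel autofluorescence of compounds in culture medium (DMEM, 10% FBS), no cells, measured at 540/590 nm. Rose Bengal sodium is the reference fluorophore for equivalence.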

The nature of assay [5]: qHTS assay to test for compound auto fluorescence at 460 nm (blue) in HepG2 cell free culture (AID 720685). The essentials:
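Compound (23 nL) or DMSO pinned into cell-free MEM with 10% FBS; blue fluorescence read at 405/460 nm excitation/emission, expressed as auto-fluorescence equivalency to triamterene.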

Assay [6] can be described thus: qHTS assay to test for compound auto fluorescence at 535 nm (green) in HepG2 cell free culture (AID 720686).
Assay [7] is described as follows: qHTS assay to test for compound auto fluorescence at 460 nm (blue) in HepG2 cells (AID 720687). The method, boiled down:
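Blue-channel autofluorescence (Ex/Em 405/460 nm, triamterene-equivalent) was measured after 1 hr compound exposure at 37 C, 5% CO2. Cells were HepG2, plated overnight at 37 C in MEM plus 10% FBS.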

Assay [8] is described as follows: qHTS assay to identify small molecule antagonists of the glucocorticoid receptor (GR) signaling pathway - cell viability counter screen (AID 720693). Note: nearly all actives have a fitted effect of over 55% in size.
A short description of assay [9]: qHTS assay for identifying genotoxic compounds that show differential cytotoxicity against isogenic chicken DT40 cell lines with known DNA damage response pathways - Rev3 mutant cell line (AID 743014). Note: nearly all actives have a fitted effect of over 55% in size. Note: potency is the fitted concentration of half-maximal effect.
Assay [10] can be described thus: qHTS assay for identifying genotoxic compounds that show differential cytotoxicity against isogenic chicken DT40 cell lines with known DNA damage response pathways - Rad54/Ku70 mutant cell line (AID 743015). Note: nearly all actives have a fitted effect of over 60% in size. Note: potency is the fitted concentration of half-maximal effect.
The nature of assay [11]: qHTS assay to identify small molecule antagonists of the androgen receptor (AR) signaling pathway - cell viability counter screen (AID 743033; note: nearly all actives have a fitted effect of over 45% in size).
Assay [12] in a line: qHTS assay to identify small molecule antagonists of the androgen receptor (AR) signaling pathway using the MDA cell line - cell viability counter screen (AID 743041; note: nearly all actives have a fitted effect of over 45% in size). The essentials: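 R1881-driven MDA-kb2 AR-luc cells, 3,000/well, were dosed with library compounds for 16 h; cell health came from CellTiter-Fluor fluorescence in the reporter wells.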
The nature of assay [13]: qHTS assay to identify small molecule antagonists of the thyroid receptor (TR) signaling pathway - cell viability counter screen (AID 743064). Note: nearly all actives have a fitted effect of over 50% in size. The essentials:
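Fluorescence from CellTiter-Fluor, added after 23.5 h exposure at 37 °C, reported viability of GH3.TRE-Luc cells co-treated with compound and 1 nM T3. Measured in the same wells as the luciferase TR readout.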

The target in assay [14] is Glucocorticoid receptor (Homo sapiens) (UniProt P04150). As to the kind of experiment: qHTS assay to identify small molecule antagonists of the glucocorticoid receptor (GR) signaling pathway (AID 720692; active = well fitted inhibition curve with a large enough effect in the signal ratio in the repeat runs, not every such curve was filed as active; the % refers to the signal ratio). The method, boiled down:
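Dexamethasone (5 nM final) stimulated a stably integrated GRE-beta-lactamase reporter in HeLa cells during 18 h co-incubation with compounds; signal was quantified as fluorescence intensity of B/G FRET substrate after 2 h.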

The nature of assay [15]: qHTS assay for identifying genotoxic compounds that show differential cytotoxicity against isogenic chicken DT40 cell lines with known DNA damage response pathways - wild type cell line (AID 743012). Note: nearly all actives have a fitted effect of over 60% in size. Note: potency is the fitted concentration of half-maximal effect. The method, boiled down:
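Using parental DT40 (300 cells/well), compounds delivered in DMSO incubate 40 h at 37 C/5% CO2. CellTiter-Glo reagent then stands 30 min at room temperature, and luminescence gives cell viability.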

Assay [16] is described as follows: qHTS assay to test for compound auto fluorescence at 590 nm (red) in HepG2 cell free culture (AID 720684). The method, boiled down: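 Plate contents were MEM with 10% FBS plus test compound or DMSO, no cells. Fluorescence was recorded with 540 nm excitation and 590 nm emission.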
For assay [17], the target named is Glucocorticoid receptor (Homo sapiens) (UniProt P04150). Kind of assay: qHTS assay to identify small molecule agonists of the glucocorticoid receptor (GR) signaling pathway (AID 720691; active = well fitted activation curve with a large enough effect in the signal ratio in the repeat runs, not every such curve was filed as active; the % refers to the signal ratio). The essentials:
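Reporter read-out: fluorescence intensity following 2 h room-temperature LiveBLAzer B/G FRET substrate loading. Prior step: GR-bla HeLa cells held 4 h, then treated 18 h at 37 C.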

The target in assay [18] is Androgen receptor (Homo sapiens) (UniProt P10275). As to the kind of experiment: qHTS assay to identify small molecule agonists of the androgen receptor (AR) signaling pathway (AID 743036; active = well fitted activation curve with a large enough effect in the signal ratio in the repeat runs, with a control signal flat, not every such curve was filed as active; the % refers to the signal ratio). The essentials: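 Fluorescence from a beta-lactamase FRET substrate served as read-out in AR-UAS-bla GripTite HEK293 cells. Cells were treated with DMSO-dissolved compounds for 16 h at 37C, then with LiveBLAzer B/G substrate for 2 h at room temperature.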

The target is the same in assay [19]. Kind of assay: qHTS assay to identify small molecule agonists of the androgen receptor (AR) signaling pathway using the MDA cell line (AID 743040; note: nearly all actives have a fitted effect of over 20% in size). The essentials:
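After a 5 h incubation at 37C and 0% CO2, MDA-kb2 reporter cells were dosed with compounds in DMSO and kept 16 h under the same conditions. Luciferase activity was then read as luminescence with ONE-Glo.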

Assay [20] shares this target. Kind of assay: qHTS assay to identify small molecule antagonists of the androgen receptor (AR) signaling pathway using the MDA cell line (AID 743042; note: nearly all actives have a fitted effect of over 55% in size). The method, boiled down:
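Antagonist mode: compounds plus R1881 agonist added to MDA-kb2 AR-luc cells, incubated 16 h at 37C. Luciferase reporter luminescence quantified, with multiplexed CellTiter-Fluor readout for cell viability.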

Androgen receptor (Homo sapiens), sequence (P10275 whole entry, looked up): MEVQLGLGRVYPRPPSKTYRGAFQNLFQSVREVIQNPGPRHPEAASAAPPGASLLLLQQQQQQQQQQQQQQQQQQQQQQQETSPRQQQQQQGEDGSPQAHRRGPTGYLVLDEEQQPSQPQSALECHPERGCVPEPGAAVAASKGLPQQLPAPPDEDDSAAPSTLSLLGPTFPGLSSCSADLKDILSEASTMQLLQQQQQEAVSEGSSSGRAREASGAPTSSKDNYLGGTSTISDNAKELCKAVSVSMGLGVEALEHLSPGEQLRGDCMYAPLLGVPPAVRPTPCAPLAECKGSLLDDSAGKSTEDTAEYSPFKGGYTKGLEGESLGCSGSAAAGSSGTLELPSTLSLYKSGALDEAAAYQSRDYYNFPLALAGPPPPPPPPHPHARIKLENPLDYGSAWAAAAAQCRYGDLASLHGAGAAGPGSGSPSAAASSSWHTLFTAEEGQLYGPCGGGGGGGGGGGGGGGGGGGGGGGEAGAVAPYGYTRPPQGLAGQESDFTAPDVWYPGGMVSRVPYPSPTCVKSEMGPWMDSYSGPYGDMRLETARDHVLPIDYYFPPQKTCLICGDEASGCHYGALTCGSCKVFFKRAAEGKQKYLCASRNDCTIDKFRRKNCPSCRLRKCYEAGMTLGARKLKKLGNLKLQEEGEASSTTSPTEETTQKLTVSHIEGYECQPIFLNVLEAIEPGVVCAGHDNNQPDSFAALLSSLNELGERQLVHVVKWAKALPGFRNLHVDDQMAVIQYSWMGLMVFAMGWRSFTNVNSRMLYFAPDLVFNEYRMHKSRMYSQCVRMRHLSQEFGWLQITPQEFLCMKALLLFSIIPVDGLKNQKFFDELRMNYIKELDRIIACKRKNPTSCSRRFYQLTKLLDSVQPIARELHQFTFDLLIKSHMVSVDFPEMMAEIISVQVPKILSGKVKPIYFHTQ
Glucocorticoid receptor (Homo sapiens), sequence (P04150 whole entry, looked up): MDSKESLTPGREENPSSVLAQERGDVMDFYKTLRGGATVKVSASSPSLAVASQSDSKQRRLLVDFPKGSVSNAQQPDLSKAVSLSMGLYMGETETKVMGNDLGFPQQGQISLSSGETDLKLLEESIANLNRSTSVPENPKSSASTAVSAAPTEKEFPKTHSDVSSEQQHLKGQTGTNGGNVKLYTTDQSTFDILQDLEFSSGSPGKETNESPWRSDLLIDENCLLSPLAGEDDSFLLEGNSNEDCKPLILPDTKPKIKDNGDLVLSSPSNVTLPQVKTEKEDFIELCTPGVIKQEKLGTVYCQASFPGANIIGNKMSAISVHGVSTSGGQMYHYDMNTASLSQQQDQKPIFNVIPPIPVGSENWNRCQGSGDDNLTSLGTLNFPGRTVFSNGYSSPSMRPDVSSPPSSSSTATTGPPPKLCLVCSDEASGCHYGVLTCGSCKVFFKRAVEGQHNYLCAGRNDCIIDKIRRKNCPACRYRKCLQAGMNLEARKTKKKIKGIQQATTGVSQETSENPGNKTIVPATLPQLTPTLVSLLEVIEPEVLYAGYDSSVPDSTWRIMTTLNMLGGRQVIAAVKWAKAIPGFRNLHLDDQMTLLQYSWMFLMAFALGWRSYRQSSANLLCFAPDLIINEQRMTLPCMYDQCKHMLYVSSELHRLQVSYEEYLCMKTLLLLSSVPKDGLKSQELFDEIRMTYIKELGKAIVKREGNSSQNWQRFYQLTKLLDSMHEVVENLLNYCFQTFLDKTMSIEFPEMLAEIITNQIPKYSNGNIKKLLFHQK

As for `C=CC(O)CCCCC` (configuration not stated), the compound was called inactive in assay [1], in assay [3], in assay [4], in assay [5], in assay [6] and in assay [7]. The Potency result in [2], in assay [8], in assay [9], in assay [10], in [11] and in [12] was “inactive” throughout. In assay [13], the Potency entry was “inactive”.

For `CCC(C)CCCC(C)(C)O` (configuration not stated), the compound was called inactive in assay [1], in assay [3], in assay [4], in [5], in [6] and in assay [7]. In addition, the Potency entry in assay [14], in [8], in assay [15], in assay [9], in assay [10] and in assay [11] was “inactive” each time. The Potency result in assay [12] is “inactive”.

For the compound `CCCOC(C)=O`, the outcome in [1], in assay [3], in assay [4], in [16], in assay [5] and in assay [6] was inactive. Besides, the call in assay [7], in assay [18] and in [19] was inactive. The Potency result in assay [17], in assay [14], in assay [8], in [15], in assay [9] and in assay [10] was “inactive” each time. Further, the Potency entry in assay [11], in assay [12] and in assay [20] was “inactive” in each case.

For `CC(O)C(C)O` (configuration not stated), the Potency entry in assay [2], in [17], in assay [14], in assay [8], in assay [15] and in assay [9] was “inactive” throughout. Moreover, the Potency result in [10], in [11] and in [12] was “inactive” each time. For the same compound, the outcome in [3], in [4], in assay [16], in assay [5], in assay [6] and in [7] was inactive.

As for `CCc1ccc(C(=O)C(C)CN2CCCCC2)cc1` (configuration not stated), the compound was called inactive in [1], in [3], in assay [4], in assay [5], in assay [6] and in [7]. For the same compound, the Potency entry in assay [14], in [8], in assay [11] and in assay [13] was “inactive” each time. Besides, the Potency in assay [15] is 11.9 µM (active); in assay [9], 11.9 µM (active); in assay [10] it was 16.8 µM (active).

With `O=C1CCCN1CCO`, the compound was called inactive in assay [1], in assay [3], in assay [4], in [16], in assay [5] and in assay [6]. In addition, the outcome in [7] was inactive. In addition, the Potency result in assay [17], in assay [14], in [8], in assay [12] and in assay [13] was “inactive” in each case. The Potency in [9] was 54.5 µM (active).

Turning to `O=C(OC1C[C@H]2CC[C@@H](C1)[N+]21CCCC1)C(O)(c1ccccc1)c1ccccc1` (some centres not stated), the call in assay [1], in [3], in assay [4], in assay [16], in [5] and in assay [6] was inactive. Also, the result in [7], in assay [18] and in assay [19] was inactive. Besides, the Potency entry in [8], in assay [15], in [9], in assay [10], in assay [12] and in assay [20] was “inactive” each time. Further, in assay [13], the Potency result is “inactive”.

On to `CCOCCn1c(N2CCCN(C)CC2)nc2ccccc21`, for which the call in assay [1], in [3], in assay [4], in [16], in [5] and in assay [6] was inactive. The outcome in assay [7] and in assay [19] was inactive. Also, the Potency result in [8], in [15], in [9], in [10], in [11] and in assay [12] was “inactive” in each case. Further, the Potency entry in assay [20] and in assay [13] was “inactive” in each case.
